# Assay outcomes deposited in PubChem by National Center for Advancing Translational Sciences (NCATS).
# PLK1 PBD inh: qHTS for Inhibitors of PLK1-PDB (polo-like kinase 1 - polo-box domain): Primary Screen. Potency, µM, for inactives: max response, negative = inhibition, most hits filed as inhibitors. Plk1 PBD binding of FITC phosphopeptide, fluorescence polarization. 360,000 compounds, 2.8% hits; further: series mostly up to about 57 µM; nearly all actives have a fitted effect of over 65% in size
# VP16 counter: VP16 counterscreen qHTS for inhibitors of ROR gamma transcriptional activity. Drosophila S2 Gal4-VP16 UAS-luciferase, luminescence, 20 h. 310,000 compounds, 3.5% hits. Potency, µM (doses to about 53.6 µM), for the others: at the highest dose activity, negative = inhibition, actives largely listed as inhibitors;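 further: Gal4-VP16 expression switched on by copper sulfate through the metallothionein promoter; nearly all actives have a fitted effect of over 50% in size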
# RORgamma inh: qHTS for inhibitors of ROR gamma transcriptional activity; Nuclear receptor ROR-gamma (Mus musculus), P51450; Drosophila S2 Gal4-RORgamma UAS-luciferase reporter, 20 h; Potency, µM (top dose mostly 53.6 µM), inactives show top-dose activity change, negative = inhibition, most hits filed as inhibitors; 310,000 compounds, 5.4% hits; AID 2551, 2010; further: nearly all actives have a fitted effect of over 60% in size
#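 Using a luciferase readout, inhibitors were identified by reduced reporter activity in Drosophila cells coexpressing a copper-inducible Gal4–ROR gamma fusion and UAS-driven Photinus luciferase, incubated 20 hr after 700 uM copper sulfate.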
# ALDH1A1 block: qHTS Assay for Inhibitors of Aldehyde Dehydrogenase 1 (ALDH1A1); Potency, µM (titrated, usually from 75.3 µM), inactives show top-dose activity, negative = inhibition, usual class: inhibitors; Aldehyde dehydrogenase 1A1 (Homo sapiens), P00352; Purified ALDH1A1, NADH fluorescence, propionaldehyde substrate; AID 1030, 2008; 220,000 compounds, 7.3% hits; active means well fitted inhibition curve with a large enough effect, not every such curve was filed as active; inconclusive means small, poorly fitted or top-dose-only effect, or another doubt; inactive means no such curve, though single readings can be large or run the other way;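 further: plate controls were no enzyme wells and a reference inhibitor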
# Target sequence (P00352 whole entry, looked up): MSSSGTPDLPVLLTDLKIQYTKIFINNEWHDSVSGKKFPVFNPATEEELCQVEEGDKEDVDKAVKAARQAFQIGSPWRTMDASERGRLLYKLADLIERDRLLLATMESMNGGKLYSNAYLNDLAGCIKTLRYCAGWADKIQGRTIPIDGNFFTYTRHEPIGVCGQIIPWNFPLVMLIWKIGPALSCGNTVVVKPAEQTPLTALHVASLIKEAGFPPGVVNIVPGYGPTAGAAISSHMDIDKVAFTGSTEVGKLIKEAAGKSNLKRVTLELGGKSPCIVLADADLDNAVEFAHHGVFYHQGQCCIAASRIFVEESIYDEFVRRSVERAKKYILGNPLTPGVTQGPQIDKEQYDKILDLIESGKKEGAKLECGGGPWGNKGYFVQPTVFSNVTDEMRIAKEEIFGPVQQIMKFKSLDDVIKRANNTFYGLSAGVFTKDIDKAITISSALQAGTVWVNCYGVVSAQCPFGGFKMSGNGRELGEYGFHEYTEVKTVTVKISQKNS
# Sfp PPTase inh: qHTS Assay for Inhibitors of Bacillus subtilis Sfp phosphopantetheinyl transferase (PPTase). AID 1490, 2009. Biochemical Sfp PPTase activity, qHTS. Potency, µM, without a hit: largest response in the series, negative = inhibition, usual class: inhibitors. 310,000 compounds, 3.5% hits;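 further: the enzyme is Sfp with the accession as filed and its product quenches rhodamine fluorescence; 0% = enzyme reaction without inhibitor and -100% = no enzyme wells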
#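 Buffer: 50 mM Hepes-Na pH 7.6, 10 mM MgCl2, 0.01% Nonidet P-40, 0.01% BSA. Enzyme 15 nM, pre-exposed to compound 15 min; substrates then added and fluorescence change tracked over 30 min.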
# An asterisk follows results filed as active; ? = inconclusive; / = no result shown; [ ] = remark or other dose. Rows were chosen to be rich in hits. Some 12% of all compounds tested hit in one or more screens of this group. Unless noted, the call rests on the fitted dose curve; in most records, active means well fitted curve in the direction sought with a large enough effect; inconclusive means small, poorly fitted or top-dose-only effect, or another doubt; inactive means no such curve, though single readings can be large; an effect the other way counts as inactive or inconclusive. Unless noted, on the % scale 0 is the no-effect control and ±100 the full control effect; potency means the concentration at half of the fitted maximal effect.
SMILES,PLK1 PBD inh,VP16 counter,RORgamma inh,ALDH1A1 block,Sfp PPTase inh
Cc1csc2ncnc(N3CCN(S(=O)(=O)c4cccc(C(F)(F)F)c4)CC3)c12,4%,10µM*,?,/,7%
CN(Cc1ccco1)C(=O)CCc1nc2sc3c(c2c(=O)[nH]1)CCCC3,-26%,/,/,/,-16%
CC(C)C(=O)Nc1ccc(-c2nc3ccccc3c(=O)o2)cc1,-2%,?,11µM*,-14%,-2%
CN(C)CCO[C@](C)(c1ccccc1)c1ccccn1,/,-6%[17 µM],0%[16.9 µM],4%[20.9 µM],0%
Cc1ccc(CN2C(=O)CCC2(C)c2nnnn2Cc2ccccc2)cc1 (stereo not given),-9%,/,/,/,/
COc1ccccc1CC1S/C(=N/N=C/c2ccco2)NC1=O (stereo not given),-14%,7.1µM*,2.2µM*,4%,19%
COc1ccc(C(C)=O)cc1Cn1cnc2c(cnn2C)c1=O,19µM*,3%,-10%,/,3%
CC(=O)OCC1=C(C(=O)OC(C)(C)C)N2C(=O)[C@@H](NC(=O)Cc3ccccc3)[C@H]2SC1,17µM*,/,/,/,/
O=C(O)C1(C(=O)O)CCN(S(=O)(=O)c2ccccc2)CC1,/,/,/,-8%[13.5 µM],/
COc1ccccc1-c1nnc(NC(=O)c2ccc(S(=O)(=O)N(C)Cc3ccccc3)cc2)o1,-28%,0.0028µM*,0.32µM*,0%,18%
COC(=O)c1ccccc1S(=O)(=O)N1CCc2nc(-c3ccc(OC)cc3C)c3c(c2C1)CO[C@@H](c1ccccc1)C3,/,/,/,4µM*,-12%
Oc1ccc(CN2CCCCC2)c2cccnc12,-12%,7.9µM*,7.1µM*,?,18%
CC(=O)NC(C)(c1ccccc1)c1nc(-c2cncnc2)cs1 (stereo not given),-6%,/,/,/,/
Cc1nc(NS(=O)(=O)c2ccccc2)sc1NC(=O)Nc1ccc(Cl)cc1,?,-12%,0%,/,79µM*
CCNC(=O)C1(C)CCN1Cc1cc(-c2ccccc2)n(C)n1 (stereo not given),-9%,/,/,/,/
COc1ccc(NC(=O)CN2CCN(S(=O)(=O)c3ccc(Cl)cc3)CC2)cc1,-3%,2%,12%,19µM*,10%
O=C1CC(=O)c2c1cccc2[N+](=O)[O-],/,1%,1%,/,79µM*
NC1CONC1=O (stereo not given),/,9%,0%,5%,-21%
COc1ccc2nc(C)cc(Nc3ccccc3O)c2c1,27µM*,3%,-3%,3%,7%
O=C(O)CN1C(=O)/C(=C\c2cc(Br)ccc2OCc2ccc(F)cc2)SC1=S,21µM*,2%,5%,/,-4%
O=c1c(Cl)c(NCCCO)cnn1-c1nc2ccccc2[nH]1,13µM*,3.5µM*,5µM*,?,12%
CCc1ccc(N(C(=O)c2csnn2)C(C(=O)NCc2ccccc2)c2ccco2)cc1 (stereo not given),-12%,-2%,-6%,7.9µM*,?
CCOC(=O)C1=C(C)N=c2s/c(=C/c3ccc(OCC(=O)O)cc3)c(=O)n2C1c1ccc(SC)cc1 (stereo not given),/,-28%,18%,/,-10%
CCNC(=S)N1CCN(CCN2C(=O)c3cccc4cccc(c34)C2=O)CC1,-5%,-2%,13%,4%,20%
Cc1noc(C)c1C(=O)Nc1nc2ccc(S(C)(=O)=O)cc2s1,3%,11µM*,-32%,/,16%
SMILES,PLK1 PBD inh,VP16 counter,RORgamma inh,ALDH1A1 block,Sfp PPTase inh
CC1CC1C(=O)Nc1nc(-c2cccs2)c(-c2cccs2)s1 (stereo not given),-1%,12%,10µM*,?,50µM*
COC(=O)c1ccc(/C=N/NC(=S)NC(C)C)cc1,13µM*,7.1µM*,2µM*,/,13%
O=C(O)c1ccccc1NC(=O)c1ccccc1Nc1ccccc1,30µM*,1%,2%,/,-3%
CSc1cccc(NC(=O)c2ccc(NC3=NC4CS(=O)(=O)CC4S3)cc2)c1 (stereo not given),-7%,0%,30%,/,10%
CCSc1ncc(/C=N/Nc2ccc(Cl)cc2)n1C,-8%,-5%,19%,?,28µM*
Cc1cc(/C=C2/C(=N)N3C(=NC2=O)SN=C3S(C)(=O)=O)c(C)n1-c1ccc(F)cc1,?,-3%,13%,28µM*,-13%
CN1CCN(C(=O)c2cccn(Cc3c(Cl)cccc3Cl)c2=O)CC1,6%,-2%,21%,/,5%
Cc1nc(N2CCOCC2)c2nc(-c3ccccc3)n(CCN3CCCCC3)c2n1,/,2%,-12%,?,27%
COc1cc(/C=C2/C(=N)N3C(=NC2=O)SN=C3S(C)(=O)=O)ccc1OS(=O)(=O)c1ccccc1,/,0%,-4%,/,-18%
C/C(=N\NC(=O)COc1cccc(C)c1)c1ccc2ccccc2c1O,2%,4µM*,4.5µM*,/,7%
COCCNC(=S)Nc1ccc(N2CCOCC2)c(S(=O)(=O)Nc2ccccc2OC)c1,21µM*,/,/,/,/
CCCCc1c(-c2ccccc2OC)ncn1Cc1cccc(-c2ccccc2)c1,-17%,/,/,/,/
O=C(CSc1nnc(COc2ccc(F)cc2)o1)N1c2ccccc2CCc2ccccc21,-1%,3%,36%,3.2µM*,6%
CC(=O)Cc1nsc(Nc2ccc(C)cc2)n1,27µM*,-2%,8%,4%,26%
C[C@H]1Cc2c(COc3ccccc3)nc3c(c2CO1)CN(C(=O)c1cccnc1)CC3,/,/,/,-6%[13.5 µM],10%
CC(=O)Nc1ccc(S(=O)(=O)NCC(=O)NNC(=O)COc2ccccc2Cl)cc1,19µM*,/,/,/,/
Cc1ccc(CNC(=O)c2cc3c(=O)n(C)c4ccccc4c3n2C)cc1,-5%,4%,1%,19%,10%
CCCC[C@@H]1CCCO[C@@](C(=O)NCC2CC2)(C(F)(F)F)C1,/,-2%,-21%,/,9%
